Measurements published in ChEMBL document CHEMBL2218924, “A broad activity screen in support of a chemogenomic map for kinase signalling research and drug discovery” (Biochem J, 2013).

Tests used:
[1] = target: T1, Protein kinase C zeta type (Homo sapiens) (UniProt Q05513); settings: at 1 µM
T1 sequence (whole entry): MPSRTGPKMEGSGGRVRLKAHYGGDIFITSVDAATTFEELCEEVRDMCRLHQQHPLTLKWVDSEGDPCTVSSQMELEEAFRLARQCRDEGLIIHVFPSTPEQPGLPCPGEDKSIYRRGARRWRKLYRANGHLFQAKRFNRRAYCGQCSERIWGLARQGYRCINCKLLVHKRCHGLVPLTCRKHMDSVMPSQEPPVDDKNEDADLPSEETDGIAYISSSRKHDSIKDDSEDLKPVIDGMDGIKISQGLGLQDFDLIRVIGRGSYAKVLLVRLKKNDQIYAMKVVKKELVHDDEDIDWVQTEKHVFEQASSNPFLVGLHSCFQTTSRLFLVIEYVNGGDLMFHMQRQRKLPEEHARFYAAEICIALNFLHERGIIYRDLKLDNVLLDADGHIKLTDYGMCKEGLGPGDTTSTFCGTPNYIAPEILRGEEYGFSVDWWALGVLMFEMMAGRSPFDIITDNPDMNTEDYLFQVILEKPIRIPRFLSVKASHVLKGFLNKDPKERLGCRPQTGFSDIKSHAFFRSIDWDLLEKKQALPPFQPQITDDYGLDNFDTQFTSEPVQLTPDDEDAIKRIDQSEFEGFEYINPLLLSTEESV

[2] = target: T2, Mitogen-activated protein kinase kinase kinase 5 (Homo sapiens) (UniProt Q99683); settings: at 10 µM
T2 sequence (whole entry): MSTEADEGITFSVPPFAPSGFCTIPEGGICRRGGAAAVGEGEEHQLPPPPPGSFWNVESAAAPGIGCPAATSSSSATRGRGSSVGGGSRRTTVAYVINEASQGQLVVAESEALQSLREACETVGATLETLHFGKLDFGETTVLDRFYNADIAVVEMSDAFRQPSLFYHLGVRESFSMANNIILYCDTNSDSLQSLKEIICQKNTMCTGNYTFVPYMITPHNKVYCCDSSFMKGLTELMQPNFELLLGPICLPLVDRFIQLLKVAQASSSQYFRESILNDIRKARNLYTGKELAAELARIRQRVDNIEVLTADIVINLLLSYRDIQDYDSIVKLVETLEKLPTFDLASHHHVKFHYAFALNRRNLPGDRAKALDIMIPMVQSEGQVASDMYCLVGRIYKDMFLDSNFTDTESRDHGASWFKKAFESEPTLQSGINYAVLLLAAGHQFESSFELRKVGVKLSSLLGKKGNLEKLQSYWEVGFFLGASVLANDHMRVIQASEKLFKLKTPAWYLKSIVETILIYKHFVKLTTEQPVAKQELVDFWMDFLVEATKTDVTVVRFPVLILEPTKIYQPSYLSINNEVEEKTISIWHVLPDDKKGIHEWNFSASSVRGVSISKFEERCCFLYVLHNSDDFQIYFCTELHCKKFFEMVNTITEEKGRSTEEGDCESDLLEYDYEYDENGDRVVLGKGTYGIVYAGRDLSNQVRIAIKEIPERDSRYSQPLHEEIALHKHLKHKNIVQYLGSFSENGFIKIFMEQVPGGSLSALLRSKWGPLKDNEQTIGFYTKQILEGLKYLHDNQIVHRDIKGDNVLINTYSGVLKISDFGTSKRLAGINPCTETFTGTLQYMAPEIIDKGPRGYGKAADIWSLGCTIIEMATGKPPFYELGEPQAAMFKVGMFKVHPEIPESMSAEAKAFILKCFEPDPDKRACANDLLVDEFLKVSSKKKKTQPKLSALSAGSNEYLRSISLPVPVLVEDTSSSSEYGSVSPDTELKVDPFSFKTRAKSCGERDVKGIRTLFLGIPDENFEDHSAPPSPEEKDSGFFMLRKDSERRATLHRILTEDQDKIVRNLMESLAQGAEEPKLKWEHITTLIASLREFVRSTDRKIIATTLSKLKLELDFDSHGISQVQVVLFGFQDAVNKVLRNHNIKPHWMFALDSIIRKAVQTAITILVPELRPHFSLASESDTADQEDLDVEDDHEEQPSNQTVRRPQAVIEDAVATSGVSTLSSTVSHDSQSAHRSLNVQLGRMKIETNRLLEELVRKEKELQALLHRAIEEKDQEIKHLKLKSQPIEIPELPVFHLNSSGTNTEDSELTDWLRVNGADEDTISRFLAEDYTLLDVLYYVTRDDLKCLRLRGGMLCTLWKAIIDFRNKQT

[3] = target: Tyrosine-protein kinase ABL1 (Homo sapiens) (UniProt P00519); settings: at 1 µM
Chain of Tyrosine-protein kinase ABL1 (Homo sapiens) (P00519 whole entry): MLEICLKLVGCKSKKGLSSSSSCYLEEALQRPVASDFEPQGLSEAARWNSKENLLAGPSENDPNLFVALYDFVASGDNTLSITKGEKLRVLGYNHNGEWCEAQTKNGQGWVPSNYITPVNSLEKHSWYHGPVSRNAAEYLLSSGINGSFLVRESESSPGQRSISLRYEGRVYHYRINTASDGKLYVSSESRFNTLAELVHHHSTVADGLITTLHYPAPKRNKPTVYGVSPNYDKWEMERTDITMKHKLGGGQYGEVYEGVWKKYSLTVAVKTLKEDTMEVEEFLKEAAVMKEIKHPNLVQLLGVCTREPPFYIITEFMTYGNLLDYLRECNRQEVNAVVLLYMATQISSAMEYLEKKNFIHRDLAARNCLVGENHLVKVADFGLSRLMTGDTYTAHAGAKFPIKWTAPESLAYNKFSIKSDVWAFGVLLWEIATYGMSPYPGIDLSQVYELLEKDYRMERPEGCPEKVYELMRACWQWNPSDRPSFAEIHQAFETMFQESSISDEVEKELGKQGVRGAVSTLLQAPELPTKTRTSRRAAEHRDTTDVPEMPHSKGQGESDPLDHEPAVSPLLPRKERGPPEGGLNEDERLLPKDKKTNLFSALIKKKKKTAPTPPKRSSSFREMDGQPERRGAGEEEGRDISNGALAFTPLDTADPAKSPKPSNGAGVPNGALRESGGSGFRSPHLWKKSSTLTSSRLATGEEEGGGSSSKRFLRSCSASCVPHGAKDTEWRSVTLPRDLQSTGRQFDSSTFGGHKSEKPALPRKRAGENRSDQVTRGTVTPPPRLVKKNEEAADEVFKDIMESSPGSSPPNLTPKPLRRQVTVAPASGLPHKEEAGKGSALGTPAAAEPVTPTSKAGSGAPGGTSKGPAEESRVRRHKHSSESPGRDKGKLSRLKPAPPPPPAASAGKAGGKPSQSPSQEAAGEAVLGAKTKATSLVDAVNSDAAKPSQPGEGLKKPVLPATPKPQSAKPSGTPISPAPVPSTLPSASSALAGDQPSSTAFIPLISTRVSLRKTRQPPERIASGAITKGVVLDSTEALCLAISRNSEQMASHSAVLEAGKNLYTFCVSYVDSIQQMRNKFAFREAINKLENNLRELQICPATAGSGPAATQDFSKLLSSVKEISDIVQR

[4] = target: Tyrosine-protein kinase ABL1 (Homo sapiens) (UniProt P00519); settings: at 10 µM
[5] = target: Tyrosine-protein kinase ABL2 (Homo sapiens) (UniProt P42684); settings: at 1 µM
Chain of Tyrosine-protein kinase ABL2 (Homo sapiens) (P42684 whole entry): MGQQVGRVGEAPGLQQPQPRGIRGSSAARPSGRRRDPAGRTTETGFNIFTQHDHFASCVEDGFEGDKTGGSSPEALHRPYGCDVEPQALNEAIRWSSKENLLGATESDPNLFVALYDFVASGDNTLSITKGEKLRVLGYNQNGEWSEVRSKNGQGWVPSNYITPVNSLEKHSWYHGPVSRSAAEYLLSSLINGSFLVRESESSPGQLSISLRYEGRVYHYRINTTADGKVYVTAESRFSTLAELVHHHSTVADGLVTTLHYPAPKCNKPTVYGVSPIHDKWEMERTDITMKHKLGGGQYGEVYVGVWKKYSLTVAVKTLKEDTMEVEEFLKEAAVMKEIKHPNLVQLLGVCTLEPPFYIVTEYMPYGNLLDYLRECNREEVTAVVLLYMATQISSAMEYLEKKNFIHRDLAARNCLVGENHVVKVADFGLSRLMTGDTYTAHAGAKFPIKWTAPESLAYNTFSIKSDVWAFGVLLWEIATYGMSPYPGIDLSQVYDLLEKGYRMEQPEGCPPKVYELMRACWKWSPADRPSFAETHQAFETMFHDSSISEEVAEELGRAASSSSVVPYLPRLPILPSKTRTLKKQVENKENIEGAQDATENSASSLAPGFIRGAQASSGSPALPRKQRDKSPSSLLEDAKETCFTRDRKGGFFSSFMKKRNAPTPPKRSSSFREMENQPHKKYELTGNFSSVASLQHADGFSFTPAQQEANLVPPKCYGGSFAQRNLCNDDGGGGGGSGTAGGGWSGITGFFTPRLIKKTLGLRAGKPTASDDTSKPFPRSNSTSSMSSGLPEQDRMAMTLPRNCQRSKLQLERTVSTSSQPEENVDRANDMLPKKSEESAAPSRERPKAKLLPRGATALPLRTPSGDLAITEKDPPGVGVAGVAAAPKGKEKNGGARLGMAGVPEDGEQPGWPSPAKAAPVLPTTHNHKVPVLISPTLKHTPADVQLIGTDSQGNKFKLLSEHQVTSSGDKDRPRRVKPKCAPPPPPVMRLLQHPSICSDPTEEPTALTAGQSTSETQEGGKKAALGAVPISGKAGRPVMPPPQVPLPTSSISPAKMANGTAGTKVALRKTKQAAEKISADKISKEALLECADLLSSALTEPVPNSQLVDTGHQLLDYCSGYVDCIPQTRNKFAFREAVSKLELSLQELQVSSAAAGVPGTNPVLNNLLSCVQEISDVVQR

[6] = target: Tyrosine-protein kinase ABL2 (Homo sapiens) (UniProt P42684); settings: at 10 µM
[7] = target: T3, Aurora kinase A (Homo sapiens) (UniProt O14965); settings: at 1 µM
T3 sequence (whole entry): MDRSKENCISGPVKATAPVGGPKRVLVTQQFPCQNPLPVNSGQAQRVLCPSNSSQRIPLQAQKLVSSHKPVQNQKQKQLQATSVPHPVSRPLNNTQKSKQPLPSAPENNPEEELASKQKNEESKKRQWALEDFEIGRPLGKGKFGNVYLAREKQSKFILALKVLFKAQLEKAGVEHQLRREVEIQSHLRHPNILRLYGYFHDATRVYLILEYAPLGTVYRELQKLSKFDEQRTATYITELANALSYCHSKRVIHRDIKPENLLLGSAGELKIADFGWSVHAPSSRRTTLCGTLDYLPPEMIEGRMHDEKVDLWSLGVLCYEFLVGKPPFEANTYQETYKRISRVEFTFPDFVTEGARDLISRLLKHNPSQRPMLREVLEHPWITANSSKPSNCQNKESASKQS

[8] = target: T3, Aurora kinase A (Homo sapiens); settings: at 10 µM
[9] = target: Aurora kinase B (Homo sapiens) (UniProt Q96GD4); settings: at 1 µM
Chain of Aurora kinase B (Homo sapiens) (Q96GD4 whole entry): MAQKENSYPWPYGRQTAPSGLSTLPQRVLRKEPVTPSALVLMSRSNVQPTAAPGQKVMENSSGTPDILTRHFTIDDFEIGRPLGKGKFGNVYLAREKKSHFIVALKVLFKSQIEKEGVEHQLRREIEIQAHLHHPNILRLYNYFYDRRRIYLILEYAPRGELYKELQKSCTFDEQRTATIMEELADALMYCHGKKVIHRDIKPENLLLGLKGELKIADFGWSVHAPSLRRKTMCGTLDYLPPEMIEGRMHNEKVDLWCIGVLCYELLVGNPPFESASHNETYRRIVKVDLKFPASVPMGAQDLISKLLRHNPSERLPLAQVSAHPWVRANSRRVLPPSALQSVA

[10] = target: Aurora kinase B (Homo sapiens) (UniProt Q96GD4); settings: at 10 µM

| Compound | residual activity [1] | residual activity [2] [%] | residual activity [3] [%] | residual activity [4] [%] | residual activity [5] [%] | residual activity [6] [%] | residual activity [7] [%] | residual activity [8] [%] | residual activity [9] [%] | residual activity [10] [%] |
| --- | --- | --- | --- | --- | --- | --- | --- | --- | --- | --- |
| Cn1cnc2cc3c(Nc4cccc(Br)c4)ncnc3cc21 | 99% (inactive) | 107 | 29 | 10 | 42 | 14 | 78 | 45 | 45 | 6 |
| O=c1c2ccccc2[nH]c(=S)n1CCN1CCC(=C(c2ccc(F)cc2)c2ccc(F)cc2)CC1 | 101% (inactive) | 116 | 86 | 124 | 93 | 74 | 119 | 108 | 95 | 115 |
| Nc1n[nH]c2nnc(-c3c(-c4ccccc4)nn4ccccc34)cc12 | 116% (inactive) | 100 | 64 | 19 | 66 | 18 | 105 | 92 | 91 | 41 |
| Cc1cc2ncc(-c3ccccc3)nc2cc1C | 106% (inactive) | 83 | 92 | 87 | 96 | 103 | 77 | 96 | 87 | 75 |
| CC(C)n1cnc2/c(=N/c3cccc(Cl)c3)nc(NCCO)[nH]c21 | 100% (inactive) | 86 | 73 | 25 | 52 | 10 | 88 | 47 | 13 | 3 |
| O=C1c2ccccc2-[n+]2ccc3c([nH]c4ccccc43)c21 | 98% (inactive) | 92 | 102 | 102 | 111 | 87 | 101 | 89 | 93 | 52 |
| O=C1Nc2ccccc2/C1=C1/Nc2ccccc2/C1=N\OCCC(O)CO (stereo not given) | 95% (inactive) | 29 | 61 | 43 | 45 | 18 | 7 | 3 | -1 | -1 |
| CNc1cc2c(Nc3cccc(Br)c3)ncnc2cn1 | 99% (inactive) | 112 | 85 | 87 | 93 | 79 | 60 | 71 | 43 | 10 |
| O=Nc1c(-c2c(O)[nH]c3ccccc23)[nH]c2ccccc12 | 101% (inactive) | 7 | 49 | 16 | 30 | 28 | 7 | 0 | 1 | -2 |
| CO[C@H]1C[C@@H]2CC[C@@H](C)[C@@](O)(O2)C(=O)C(=O)N2CCCC[C@H]2C(=O)O[C@H]([C@H](C)C[C@@H]2CC[C@@H](O)[C@H](OC)C2)CC(=O)[C@H](C)/C=C(\C)[C@@H](O)[C@@H](OC)C(=O)[C@H](C)C[C@H](C)/C=C/C=C/C=C/1C | 96% (inactive) | 96 | 91 | 139 | 119 | 118 | 87 | 118 | 92 | 73 |
| O=C1NC(=O)c2cc(Nc3ccc(F)cc3)c(Nc3ccc(F)cc3)cc21 | 101% (inactive) | 92 | 85 | 87 | 90 | 58 | 89 | 79 | 124 | 120 |
| CO[C@H]1[C@@H](OC)C[C@H](C)[C@@H](OC)C2=CC(=O)C=C(NC(=O)/C(C)=C/C=C/[C@H](OC)[C@@H](OC(N)=O)/C(C)=C/[C@@H]1C)C2=O | 104% (inactive) | 99 | 94 | 68 | 111 | 105 | 77 | 86 | 72 | 68 |
| CC[n+]1c(/C=C/N(C)c2ccccc2)n(-c2ccccc2)c2ccc(-c3nc4ccccc4s3)cc21 | 107% (inactive) | 102 | 115 | 146 | 112 | 85 | 117 | 139 | 139 | 91 |
| COc1cccc(-c2cc(=O)c3ccccc3o2)c1N | 111% (inactive) | 112 | 111 | 92 | 115 | 74 | 122 | 107 | 113 | 103 |
| CC#CC(=O)Nc1cc2c(Nc3ccc(F)c(Cl)c3)ncnc2cn1 | 97% (inactive) | 94 | 92 | 91 | 118 | 74 | 106 | 108 | 114 | 85 |
| O=c1cc(-c2cccc3c2Sc2ccccc2S3)oc(N2CCOCC2)c1 | 107% (inactive) | 98 | 99 | 89 | 97 | 90 | 101 | 120 | 105 | 92 |
| CCN(CC)CCCCN1c2ccccc2Oc2ccc(Cl)cc21 | 114% (inactive) | 114 | 124 | 102 | 140 | 122 | 97 | 140 | 141 | 103 |
